The source of these data is PubChem BioAssay (NCI).

SMILES strings stand for the structures. Compounds without any hit were thinned out: in the full panel of roughly 83,000, 20% have a hit.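 Activity criterion: percent growth below 10, measured after cells in 96-well plates were exposed to a single compound concentration for 48 hours.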 A number with no mark means an inactive call. Calls of active or inactive are those of the source.

Some test systems named below: NCI-H23 lung; NCI-H322M lung; NCI-H460 lung; NCI-H522 lung; A549/ATCC NSCLC; 786-0 renal; COLO 205 colon; HOP-62 NSCLC; HOP-92 NSCLC.
Test in all cases: NCI-60 one-dose screen, 48 h (100 = growth as untreated, 0 = no growth, -100 = all killed)
Details in all cases: 10 µM unless noted

`N/C(=N\c1nc2ccccc2s1)NC(=O)Nc1cccc(Cl)c1`: the growth with NCI-H23 lung was 59.4%; with NCI-H322M lung, 53.3%; in the assay with NCI-H460 lung it was 15.1%; in the assay with NCI-H522 lung, 17.1%; with A549/ATCC NSCLC, 40.4%; in the assay on 786-0 renal, 34.8%. For the same compound, the growth in the assay with COLO 205 colon is 26.2%.
As to `COc1cccc(/C=C/C(=O)c2c(C)nc3ccccc3c2/C=C/c2ccc(C)cc2)c1OC`, the growth in the assay on NCI-H23 lung was 49.7%; in the assay on NCI-H322M lung it was 82.1%; in the assay with HOP-62 NSCLC it was 70%; with NCI-H460 lung, 26.1%; in the assay with HOP-92 NSCLC, 76.4%; with NCI-H522 lung, 50.5%. In addition, the values for the growth with A549/ATCC NSCLC, with 786-0 renal and in the assay with COLO 205 colon were 94.3%, 74.5% and 80.6%, respectively.
Regarding `COc1cccc(-c2nn(-c3ccccc3)cc2-c2ccnc(NCCCNC(=O)c3ccc(F)cc3)c2)c1`, the growth was 53.1% in the assay with NCI-H23 lung; 80.8% in the assay with NCI-H322M lung; 35.6% with HOP-62 NSCLC; 45.8% in the assay on NCI-H460 lung; 57.4% in the assay with HOP-92 NSCLC; 51.8% in the assay on NCI-H522 lung. Moreover, the growth is 30.5% with A549/ATCC NSCLC, 38.2% in the assay on 786-0 renal and 31.7% with COLO 205 colon.
In the case of `C[C@H]1[C@H]2[C@H]3CC[C@@H]4[C@@]5(C)C/C(=C/c6ccco6)C(=O)C(C)(C)[C@@H]5CC[C@@]4(C)[C@]3(C)CC[C@]23CO[C@]1(C)[C@@H](C(=O)/C=C\c1ccco1)C3`, the growth is 99.6% with NCI-H23 lung; 98.4% in the assay with NCI-H322M lung; 106% with HOP-62 NSCLC; 107% in the assay on NCI-H460 lung; 87.1% with HOP-92 NSCLC; 85.7% in the assay with NCI-H522 lung. For the same compound, the growth in the assay with A549/ATCC NSCLC is 88.3%; with 786-0 renal it was 104%; with COLO 205 colon it was -6.84% (active).
As for `COc1cc(/C=C/C(=O)c2c(C)nc3ccccc3c2/C=C/c2ccc(C)cc2)cc(OC)c1OC`, the growth in the assay on NCI-H23 lung was 24.4%; in the assay with NCI-H322M lung, 57.5%; in the assay with HOP-62 NSCLC it was 28.7%; with NCI-H460 lung, -22.1% (active); with HOP-92 NSCLC, 69.7%; in the assay on NCI-H522 lung, 24.1%. Also, the growth with A549/ATCC NSCLC is 73.1%; in the assay on 786-0 renal it was 28.4%; with COLO 205 colon it was 46.2%.
Take `COc1ccc(-c2nc(SCCC(C)C)nc(N/N=C\c3cccc(Cl)c3)c2C#N)cc1`: the growth in the assay on NCI-H23 lung is 82.6%; with NCI-H322M lung, 55.8%; with HOP-62 NSCLC it was 49.7%; with NCI-H522 lung, 71.3%; with A549/ATCC NSCLC it was 59.7%; in the assay on 786-0 renal, 43.2%. Besides, in the assay with COLO 205 colon, the growth is 81.9%.
`CCN1C(=O)N(CC)C2C1NN=c1s/c(=C\c3cccs3)c(=O)n12` (stereo not drawn): the growth is 36.4% with NCI-H23 lung; 42.7% with NCI-H322M lung; 46.4% in the assay on HOP-62 NSCLC; 8.1% (active) with NCI-H460 lung; 64.1% in the assay with HOP-92 NSCLC; -9.67% (active) in the assay on NCI-H522 lung. For the same compound, the growth with A549/ATCC NSCLC is 25.3%; in the assay with 786-0 renal it was 28.5%; in the assay on COLO 205 colon, -6.95% (active).
`N#C/C(=C\c1ccc(Br)cc1)n1nnc2cc(F)c(F)cc21`: the growth is 28.5% in the assay on NCI-H23 lung; 58.6% in the assay on NCI-H322M lung; 25.9% in the assay with HOP-62 NSCLC; 30.5% in the assay on NCI-H460 lung; -9.69% (active) in the assay with HOP-92 NSCLC; 19.9% in the assay with NCI-H522 lung. Moreover, the figures for the growth in the assay with A549/ATCC NSCLC, in the assay with 786-0 renal and in the assay on COLO 205 colon were 41.5%, 23.2% and 25.7%, respectively.
Take `COc1cccc(-c2nn(-c3ccccc3)cc2-c2ccnc(NCCCNC(=O)c3ccccc3)c2)c1`: the growth is 51.3% in the assay with NCI-H23 lung; 95.2% with NCI-H322M lung; 53.6% with HOP-62 NSCLC; 51.7% in the assay on NCI-H460 lung; 41.5% in the assay on HOP-92 NSCLC; 38.3% in the assay with NCI-H522 lung. Besides, the growth was 30.7% in the assay on A549/ATCC NSCLC, 40.2% in the assay on 786-0 renal and 35.2% with COLO 205 colon.
Take `CNC(=O)NCC1OC(n2cnc3c(NC(=O)Nc4ccccc4)ncnc32)C(O[Si](C)(C)C(C)(C)C)C1CC(=O)N(C)OC` (stereo not drawn): the growth in the assay on NCI-H23 lung is 48.2%; in the assay with NCI-H322M lung, 78.8%; in the assay with HOP-62 NSCLC it was 60.3%; with NCI-H460 lung, 18.1%; with HOP-92 NSCLC, -34.3% (active); in the assay with NCI-H522 lung, 65.9%. Besides, the growth in the assay with A549/ATCC NSCLC is 2.06% (active); with 786-0 renal, 47.4%; in the assay with COLO 205 colon, -100% (active).
With `CC(=O)C(C)Cc1cc2c(cc1C)C(C)(C)CCC2(C)C` (stereo not drawn), the growth is 95.3% in the assay with NCI-H23 lung; 97.8% in the assay with NCI-H322M lung; 82.4% in the assay with HOP-62 NSCLC; 107% with NCI-H460 lung; 85.3% in the assay on NCI-H522 lung; 79.2% with A549/ATCC NSCLC. Also, the values for the growth in the assay with 786-0 renal and with COLO 205 colon were 95.2% and 105%, respectively.
Take `CCCCCCCCCCCCCCCCCC1=NCCN1CCOC1=C(Cl)C(=O)c2ccccc2C1=O`: the growth in the assay with NCI-H23 lung was 79.4%; in the assay on NCI-H322M lung, 80.5%; in the assay on HOP-62 NSCLC it was 82.6%; in the assay on NCI-H460 lung it was 98.3%; in the assay with HOP-92 NSCLC it was 46.4%; in the assay on NCI-H522 lung it was 13.8%. Also, the growth is 95.3% in the assay on A549/ATCC NSCLC, 98.3% in the assay with 786-0 renal and 41.2% with COLO 205 colon.
Turning to `CCCCN(CCCC)CC(C)(C)C(O)c1ccc(OC)c2ccccc12` (stereo not drawn), the growth with NCI-H23 lung is -1.81% (active); in the assay with NCI-H322M lung, 44.9%; with HOP-62 NSCLC, 73.7%; with NCI-H460 lung it was 39.1%; in the assay on HOP-92 NSCLC it was -9.57% (active); in the assay with NCI-H522 lung, 4.57% (active). The growth was 63.5% in the assay on A549/ATCC NSCLC, 58.4% in the assay with 786-0 renal and 71% in the assay with COLO 205 colon.
As to `Cc1cc[c-]cc1.Fc1c[c-]c(-c2ccccn2)c(F)c1.[Pt+2].c1ccc(P(C[PH+](c2ccccc2)c2ccccc2)c2ccccc2)cc1`, the growth is 7.43% (active) with NCI-H23 lung; 2.59% (active) with HOP-62 NSCLC; 3.67% (active) in the assay with NCI-H460 lung; 8.51% (active) in the assay on NCI-H522 lung; 8.52% (active) in the assay with A549/ATCC NSCLC; 23.1% in the assay on 786-0 renal. In addition, the growth with COLO 205 colon was -41.2% (active).
For the compound `COc1ccc(C2=Nc3c(N)ncnc3NC(c3ccc4c(c3)OCO4)C2)cc1` (stereo not drawn), the growth in the assay on NCI-H23 lung is 69.7%; in the assay with NCI-H322M lung it was 99.4%; in the assay on HOP-62 NSCLC, 68.1%; in the assay with NCI-H460 lung, 102%; in the assay with HOP-92 NSCLC, 45.4%; in the assay with NCI-H522 lung it was 87.4%. Further, the growth in the assay with A549/ATCC NSCLC was 89.3%; in the assay on 786-0 renal, 55.6%; in the assay on COLO 205 colon, 102%.
Turning to `CC1O[C@@H](OC2[C@H](OC(=O)/C=C/c3ccc(O)c(O)c3)C(COC3O[C@H](C)C(O)C(O)[C@@H]3O)O[C@@H](OCCc3ccc(O)c(O)c3)[C@H]2O)[C@@H](O)C(O)[C@H]1O` (stereo partly drawn), the growth is 101% in the assay with NCI-H23 lung; 89.4% with NCI-H322M lung; 103% with HOP-62 NSCLC; 109% in the assay on NCI-H460 lung; 102% with HOP-92 NSCLC; 86.6% with NCI-H522 lung. The growth with A549/ATCC NSCLC was 89.8%; in the assay on 786-0 renal it was 98.8%; in the assay on COLO 205 colon, 104%.
As to `COc1cc2ncn3c(=O)c4c5c(sc4nc3c2cc1OC)CCCC5`, the growth is 91.4% in the assay with NCI-H23 lung; 96.9% in the assay on NCI-H322M lung; 89.8% with HOP-62 NSCLC; 100% in the assay on NCI-H460 lung; 115% with HOP-92 NSCLC; 80.1% in the assay on NCI-H522 lung. Moreover, the results for the growth in the assay with A549/ATCC NSCLC, in the assay with 786-0 renal and in the assay with COLO 205 colon were 96.4%, 105% and 106%, respectively.
As for `Cc1cc(C)c(-c2c(C)cc(C)cc2CBr)c(CBr)c1`, the growth in the assay with NCI-H23 lung is 85.8%; in the assay with NCI-H322M lung, 102%; in the assay on HOP-62 NSCLC it was 84.6%; in the assay with NCI-H460 lung it was 77.2%; in the assay on HOP-92 NSCLC it was 106%; in the assay with NCI-H522 lung it was 66.4%. For the same compound, the results for the growth in the assay on A549/ATCC NSCLC, with 786-0 renal and with COLO 205 colon were 68.6%, 95.8% and 78.6%, respectively.
For the compound `CCC1(C2CCCC2)NC(=O)NC1=O` (stereo not drawn), the growth with NCI-H23 lung was 93.5%; in the assay on NCI-H322M lung it was 106%; in the assay with NCI-H460 lung it was 102%; in the assay on HOP-92 NSCLC, 78.1%; with NCI-H522 lung, 103%; in the assay with A549/ATCC NSCLC it was 104%. Besides, the results for the growth in the assay with 786-0 renal and with COLO 205 colon were 94.1% and 108%, respectively.
